Screening results: PubChem, National Center for Advancing Translational Sciences (NCATS)
SW480 rereplic: A quantitative high throughput screen for small molecules that induce DNA re-replication in SW480 colon adenocarcinoma cells. SW480 DNA re-replication, Hoechst DNA content imaging, 48 h. Potency, µM (titrated, usually from 46.1 µM), for the others: at the top dose re-replication activation, usual class: activators. actives 1.8% (n = 340,000). AID 624297, 2012; also: % of control where 0% means no effect; nearly all actives have a fitted effect of over 55% in size
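Cells (250 per well) received 23 nL compound or DMSO by pin tool and were kept 48 hr at 37 C, 5% CO2. Nuclei were then stained with Hoechst for 40 min and scanned for DNA content.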
KB-V1 cytotox: qHTS assay for MDR1-selective chemotherapeutics: Primary screen using the drug-selected MDR subline cells KB-V1. KB-V1 MDR cells viability, CellTiter-Glo, 72 h. Potency, µM (series often up to 46.1 µM), most hits filed as cytotoxic. actives 3.4% (n = 400,000). AID 1347076, 2019; also: % is scaled to controls: 0 for no effect and ±100 for the full control effect; nearly all actives have a fitted effect of over 60% in size
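Compound-treated KB-V1 multidrug-resistant cells, 72 h, 37 degrees C; viability by CellTiter-Glo. Fitted qHTS curves give the values.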
KB-3-1 tox: qHTS assay for MDR1-selective chemotherapeutics: Primary screen using the parental adenocarcinoma cell KB-3-1; KB-3-1 viability, CellTiter-Glo ATP luminescence, 72 h; Potency, µM (top dose mostly 46.1 µM), actives largely listed as cytotoxic; actives 1.4% (n = 400,000); AID 1347075, 2019; also: % is scaled to controls: 0 for no effect and ±100 for the full control effect; nearly all actives have a fitted effect of over 60% in size
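Screening of KB-3-1 cells (DMEM, 10% FBS, phenol-red free) ran from lowest to highest compound concentration; after 72 h at 37 °C viability was read luminescently and curves fitted.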
PINK1 expr mod: A Quantitative High throughput Screen to Identify Chemical Modulators of PINK1 Expression | PINK1 immunofluorescence, high-content cytometry, 24 h | Potency, µM (series often up to 76.6 µM), for inactives: top-dose activation (PINK1 increase), hits mostly activators | actives 0.2% (n = 410,000); active = well fitted activation curve with a large enough effect; inconclusive = small, poorly fitted or top-dose-only effect; cell line not stated here; also: % of control where 0% means no effect; nearly all actives have a fitted effect of over 65% in size
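A stable cell line was treated with compounds at 5 concentrations for 24 hours, with CCCP as control. PINK1 levels and mitochondrial localization were measured by immunofluorescence with mitochondrial, cell and nuclear markers after fixation, read by laser-scanning cytometry.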
MCF10A rereplic: A quantitative high throughput screen for small molecules that induce DNA re-replication in MCF 10a normal breast cells; AID 624296, 2012; actives 2.9% (n = 350,000); MCF 10A DNA re-replication, Hoechst nuclear intensity, 48 h; Potency, µM (highest dose often 46.1 µM), for inactives: top-dose activity, positive = re-replication, most hits filed as activators; also: % of control where 0% means no effect; nearly all actives have a fitted effect of over 50% in size
TSG101-PTAP inh: qHTS Assay for Iinhibitors of HIV-1 Budding by Blocking the Interaction of PTAP/TSG101; AID 493005, 2010; Fluorescence polarization, FITC-PTAP peptide / Tsg101 binding; 340,000 tested, under 10 active; Tumor susceptibility gene 101 protein (Homo sapiens), Q99816; Potency, µM (series often up to 115 µM), for inactives: at the top dose activity change, negative = inhibition, most hits filed as inhibitors; active = well fitted inhibition curve with a large enough effect in the main read-out, with a control signal flat, not every such curve was filed as active; inconclusive = small, poorly fitted or top-dose-only effect, or effect the other way, or a change in a side signal; inactive = no such curve, though single readings can be large or run the other way; also: % of control where 0% means no effect
Target sequence (Q99816 whole entry, looked up): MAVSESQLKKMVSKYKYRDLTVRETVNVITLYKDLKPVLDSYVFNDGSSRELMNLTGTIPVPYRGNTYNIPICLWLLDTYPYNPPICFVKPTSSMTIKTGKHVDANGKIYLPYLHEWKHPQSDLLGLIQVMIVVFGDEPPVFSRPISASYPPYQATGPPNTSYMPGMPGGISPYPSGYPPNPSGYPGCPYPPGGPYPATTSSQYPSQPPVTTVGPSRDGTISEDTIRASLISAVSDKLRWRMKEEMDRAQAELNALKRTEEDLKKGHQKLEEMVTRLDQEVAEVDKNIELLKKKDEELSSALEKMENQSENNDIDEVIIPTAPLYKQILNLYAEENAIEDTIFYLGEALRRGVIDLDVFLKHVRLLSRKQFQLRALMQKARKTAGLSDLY
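Fluorescence anisotropy tracks displacement of a FITC-tagged PTAP peptide (50 nM) from the Tsg101 binding domain (10 uM), following a 20 min room-temperature incubation at pH 7.5.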
* = called active by the depositor; i = inactive; ? = inconclusive; / = no result shown; [ ] = another dose, or the depositor's remark. A selection: hits, their analogues and other compounds. The true share with any hit is near 6.8%. Unless noted, calls follow the shape of the dose curve; as a rule, active = well fitted curve in the direction sought with a large enough effect; inconclusive = small, poorly fitted or top-dose-only effect, or another doubt; inactive = no such curve, though single readings can be large; an effect the other way counts as inactive or inconclusive. Potency is read from the fitted curve at half-maximal effect.

SMILES | SW480 rereplic | KB-V1 cytotox | KB-3-1 tox | PINK1 expr mod | MCF10A rereplic | TSG101-PTAP inh
CCC1CN(CC(=O)NC(c2ccccn2)C(F)(F)F)Cc2cc(OC)ccc2O1 (stereo not drawn) | / | / | / | 1% | / | /
Cc1ccccc1NC(=O)CSC1=Nc2ccccc2C2=NC(CCC(=O)NCc3ccccc3)C(=O)N12 (stereo not drawn) | / | i | i | -1% | / | /
O=C(NN=Cc1ccc(N2CCOCC2)s1)c1ccc([N+](=O)[O-])cc1 | -28% | ? | ? | 16µM* | 1% | -2%
Clc1ccc(SCc2cc(N3CCOCC3)nc(-c3ccccn3)n2)cc1 | 8.2µM* | ? | ? | 2% | ? | -5%
CNC(=O)c1ccc(-c2sc3nc(N4CCOCC4)c4c(c3c2N)CC(C)(C)OC4)o1 | ? | ? | i | 0% | 2.9µM* | -2%
COc1ccc(-n2nnc(-c3nsc(NC(=O)c4cccc(C)c4)n3)c2C)cc1OC | / | i | i | 9% | / | /
COc1ccc(-c2cnc3c(NC=O)cc(-c4ccccc4OC)cn23)cc1OC | / | 1.2µM* | 0.18µM* | 0% | / | /
O=[N+]([O-])c1ccccc1C=NNc1ccccc1 | 6% | i | i | 13% | 10% | -6%
CCOC(=O)c1ccc(CN(Cc2ccccc2C)S(=O)(=O)c2ccc(F)c(C)c2)cc1 | / | / | / | -2% | / | /
COc1ccc(Cl)cc1NC(=O)N1CCC2(CC1)Oc1ccccc1C(=O)N2Cc1ccc(F)cc1 | / | i | i | -2% | / | /
Cc1ccc(C)c(N2CCN(C(=O)c3csc4ccccc34)CC2)c1 | 3% | ? | ? | 22% | 16µM* | 2%
COc1cccc(CN2C(=O)NC(C)(C3CCN(Cc4cnn(C)c4C)CC3)C2=O)c1OC (stereo not drawn) | / | / | / | 1% | / | /
COc1ccc(OC)c(Nc2cc3ccccc3c(=O)[nH]2)c1 | 21µM* | 23µM* | 4.1µM* | 6% | 16µM* | -2%
CCOC(=O)C(Cc1ccc(O)cc1)Nc1nc2ccccc2o1 (stereo not drawn) | -4% | 21µM* | i | -4% | 3% | -1%
CC1=C(C(=O)N(C(C)C)C(C)C)CC(CC(=O)NCc2cccc3ccccc23)C(=O)N1Cc1ccc(C(C)(C)C)cc1 (stereo not drawn) | / | ? | 23µM* | 4% | / | /
O=C(/C=C/c1ccc(Cl)cc1)NC(=S)Nc1ccc(C(=O)O)cc1 | 2% | i | i | 0% | 2% | -5%
COc1ccc(CN2CCCC(C(=O)N3CCc4ccccc4C3)C2)cc1OC (stereo not drawn) | -3% | i | i | 0% | 11% | -2%
CC(=O)c1ccc(NC(=O)CN2C(=O)c3cccnc3Sc3ccccc32)cc1 | / | i | i | 4% | / | /
O=C(CCN1CCc2ccccc2CC1)c1ccc2c(c1)OCCO2 | 13µM* | ? | i | -1% | 1.3µM* | -2%
CCN(C(=O)C1CCCN(c2ncnc3c2nc2n3CCCCC2)C1)c1cccc(C)c1 (stereo not drawn) | / | ? | ? | 2% | / | /
COc1ccc(N2CC(NC(=O)c3cc4ccccc4o3)CC2=O)cc1OC (stereo not drawn) | / | i | i | 0% | / | /
CCCCn1nnc(NC(=O)C(c2ccccc2)c2ccccc2)n1 | 8% | i | i | 1% | 10% | -4%
COc1cc([N+](=O)[O-])cc(/C=N/N(CCC#N)C(C)=O)c1O | 5.8µM* | i | i | -2% | ? | 3%
Cc1ccc(-c2noc(CC(=O)c3ccc([N+](=O)[O-])cc3)n2)cc1 | -2% | 16µM* | i | 17% | 11% | -1%
Cc1ccc2oc(-c3cccc(NC(=O)Cc4cccs4)c3)nc2c1 | 2% | i | i | 28%[38.3 µM] | 15µM* | 1%
SMILES | SW480 rereplic | KB-V1 cytotox | KB-3-1 tox | PINK1 expr mod | MCF10A rereplic | TSG101-PTAP inh
COc1cc(C)ccc1S(=O)(=O)N1CCN(C23CC4CC(CC(C4)C2)C3)CC1 | 2% | 13µM* | i | 4% | ? | -2%
Cn1c2ccccc2c(=O)c2ccc(-c3ccc4c(c3)OCO4)cc21 | ? | ? | ? | 1% | 15µM* | /
CC(/C=C\c1ccccc1)=C/C(=O)O | -8% | i | i | -1% | 3% | 0%
CCCCOC(=O)c1ccc(NS(=O)(=O)c2c(C)nc3scc(C)n3c2=O)cc1 | / | 8.2µM* | i | 3% | / | /
Cc1ccccc1OCC(=O)Nc1nc2ccccc2[nH]1 | 2% | i | i | 1% | -6% | -8%
O=c1c2ccccc2nc(/C=C/c2cccc([N+](=O)[O-])c2)n1CCCO | 12%[9.22 µM] | i | i | 0% | 23% | -7%
Cc1ccc(N[S+](=O)([O-])c2cc3c(cc2CCc2ccccc2)NC(=O)CO3)cc1C | / | i | i | / | / | /
Cc1noc(C)c1-c1cc(NCc2ccccc2)ncn1 | / | / | / | -1% | / | /
COc1cc(-c2c(-c3ccsc3)sc3ccccc23)cc(OC)c1OC | -3% | i | i | 6% | ? | 0%
Oc1ccccc1-c1nc(NCCN2CCOCC2)c2ccccc2n1 | ? | 16µM* | ? | 0% | 16% | -5%
COC(=O)c1sccc1NC(=O)c1csc(C)c1 | 22% | 16µM* | i | 0%[38.3 µM] | -11% | -14%
COc1ccc(S(=O)(=O)N2CCCC2CNC(=O)C(=O)Nc2cccc(F)c2)cc1 (stereo not drawn) | 1% | 4.1µM* | i | 2% | 2% | -3%
O=C(C(c1ccccc1)c1ccccc1)N1CCN(CCN2C(=O)c3cccc4cccc(c34)C2=O)CC1 | -3% | i | i | 8% | 15µM* | 0%
COC(=O)c1cccc(NC(=O)/C=C/c2ccc3c(c2)OCO3)c1 | -7% | ? | 5.8µM* | 0% | ? | -2%
CCc1nc(SCC(=O)Nc2cccc3ccccc23)[nH]c(=O)c1C | -3% | i | i | 1% | 3% | 1%
CSc1ccc(CCNC(=O)CN2C(=O)COc3ccc(S(=O)(=O)N4CCCCCC4)cc32)cc1 | / | ? | ? | 0% | / | /
Nc1ccc2oc(-c3ccccc3Cl)cc(=O)c2c1O | -5% | ? | 7.3µM* | -2% | -11% | /
CC(C)(C)C(=O)Oc1ccc2cc(-c3ccc4ccccc4n3)c(=O)oc2c1 | 23µM* | i | i | 3% | 6.5µM* | -2%
